From PubChem
Glyco luc inh – N-linked glycosylation inhibition; D54 ERlucT glycosylation luciferase reporter, 24 h; percent of 100 nM tunicamycin response; reporter increase, % at 12.5 µM; 360,000 tested, 0.23% active; AID 588692;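 active = mean luciferase reporter signal, scaled so untreated is 0 and the glycosylation-blocking control 100, at or above a set limit in every replicate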;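 also: luciferase carries N-glycosylation sites so blocking glycosylation raises the light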
PglD inh – blocks C. jejuni PglD acetyltransferase activity; 360,000 tested, 0.098% active; inhibition, % at 12.5 µM; AID 602405; purified PglD enzyme, DTNB colorimetric CoA detection; in the data active = inhibition above about 16%, passing the limit was not always enough
DENV2 CPE – DENV2-induced cell death inhibition | CPE inhibition, % at 9.99 µM | 350,000 tested, 1.7% active | DENV2-infected cells, cytopathic effect rescue, plate reader | AID 651640; in the data active = CPE inhibition above about 20%, passing the limit was not always enough; tested in BHK-21 cells
Rtt109 Vps75 – C. albicans Rtt109 histone acetyltransferase inhibition; 330,000 tested, 0.16% active; Q5AAJ8; purified Rtt109/Vps75, ThioGlo CoA-SH fluorescence, 4 h; AID 540336; inhibition, % at 34.9 µM;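 active = inhibition of at least 50% in every replicate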
Target sequence (Q5AAJ8 whole entry, looked up): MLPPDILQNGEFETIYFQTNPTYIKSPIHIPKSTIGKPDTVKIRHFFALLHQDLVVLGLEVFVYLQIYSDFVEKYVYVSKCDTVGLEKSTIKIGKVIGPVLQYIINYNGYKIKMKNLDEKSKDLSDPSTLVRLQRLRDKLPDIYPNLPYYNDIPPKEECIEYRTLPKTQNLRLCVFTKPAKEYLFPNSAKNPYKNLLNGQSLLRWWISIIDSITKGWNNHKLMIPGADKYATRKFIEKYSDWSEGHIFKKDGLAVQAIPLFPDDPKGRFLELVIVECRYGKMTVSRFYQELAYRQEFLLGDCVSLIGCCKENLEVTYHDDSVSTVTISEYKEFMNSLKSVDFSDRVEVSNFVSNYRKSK
Large screens that a line does not name were inactive; ! = not active in a repeat. The sample as a whole holds a higher share of hits than the screen did.

CCCCCCCCCCCCCCCCCCNc1ccn(C2OC(COP(=O)(O)OCC3OC(n4cc(F)c(=O)[nH]c4=O)CC3O)C(O)C2O)c(=O)n1 (centres undefined)	Glyco luc inh 35 (no result: PglD inh)
C[C@@H]1CN([C@H](C)CO)C(=O)c2cc(NS(=O)(=O)c3ccc(F)cc3)ccc2O[C@@H](C)CCCCO[C@@H]1CN(C)S(=O)(=O)c1cccs1	none (no result: Glyco luc inh, Rtt109 Vps75)
CC(C)NC(=O)Nc1ccc2c(c1)CC(=O)N([C@H](C)CO)C[C@H](C)[C@H](CN(C)Cc1ccc(-c3ccccc3)cc1)O2	DENV2 CPE 28 (no result: Glyco luc inh, Rtt109 Vps75)
COc1cc(C(=O)Nc2cc3c(cc2N2CCCCC2)n(C)c(=O)n3C)cc(OC)c1OC	Glyco luc inh 42.5
CCC(C)Sc1cccc(-c2nc3ccc(C)cn3c2NC2CCCCC2)c1 (centres undefined)	DENV2 CPE 60.4!
CC(C)NC(=O)Nc1ccc2c(c1)C(=O)N([C@H](C)CO)C[C@H](C)[C@H](CN(C)Cc1ccccc1)O2	none (no result: Glyco luc inh, Rtt109 Vps75)
CC(C)NC(=O)Nc1ccc2c(c1)CC(=O)N([C@@H](C)CO)C[C@@H](C)[C@@H](CN(C)Cc1ccc(-c3ccccc3)cc1)O2	none (no result: Glyco luc inh, Rtt109 Vps75)
COCC(=O)N1CC(=O)N2[C@@H](CO)[C@@H](c3ccc(Br)cc3)[C@@H]2C1	DENV2 CPE 29 (no result: Glyco luc inh, PglD inh, Rtt109 Vps75)
CN1[C@H](C(=O)NCc2ccncc2)[C@@H](CO)[C@@H]2Cn3c(ccc(-c4ccccc4F)c3=O)[C@@H]21	none (no result: Glyco luc inh, Rtt109 Vps75)
CCCNC(=O)N1C[C@H]2[C@@H](c3ccccc31)[C@H](CO)N2CC1CCCC1	none (no result: Glyco luc inh, Rtt109 Vps75)
COc1cccc(S(=O)(=O)N2CC[C@H]3[C@H](CO)Nc4ccc(C#Cc5ccccc5)cc4[C@H]32)c1	DENV2 CPE 31 (no result: Glyco luc inh, Rtt109 Vps75)
CCOC(=O)c1oc2ccc(S(=O)(=O)n3nc(-c4ccc(Cl)cc4)cc3N)cc2c1C	none
CC1CCC(CN2CCN=C2Nc2ccccc2)CC1 (centres undefined)	DENV2 CPE 40
CCCC(=O)Nc1ccc2c(c1)OC[C@H](C)N(Cc1ccccc1)C[C@H](C)[C@@H](OC)CN(C)C2=O	DENV2 CPE 31.6 (no result: Glyco luc inh, PglD inh, Rtt109 Vps75)
CCc1ccc(OCC(O)CN2CCN(c3ccccc3)CC2)cc1 (centres undefined)	DENV2 CPE 83.4
CNC[C@H]1OCCCC[C@@H](C)Oc2ccc(NS(=O)(=O)c3ccccc3)cc2C(=O)N([C@H](C)CO)C[C@H]1C	none (no result: Glyco luc inh, Rtt109 Vps75)
c1cc(-c2ccc3c(c2)CCO3)n2cnnc2c1	none (no result: Rtt109 Vps75)
CO[C@@H]1CN(C)C(=O)c2ccc(NC(=O)C3CC3)cc2OC[C@@H](C)N(C(=O)c2ccccc2)C[C@H]1C	none (no result: Glyco luc inh, Rtt109 Vps75)
COc1ccc(CN2C[C@H](C)[C@@H](OC)CN(C)C(=O)c3cc(NC(=O)c4nc5ccccc5s4)ccc3OC[C@@H]2C)cc1	DENV2 CPE 31.0 (no result: Glyco luc inh, Rtt109 Vps75)
O=C(COC(=O)c1cc(Cl)nc2ccccc12)c1ccc(Cl)cc1	DENV2 CPE 62.7
CN1C(=O)c2cc(NC(=O)c3ccc(F)cc3)ccc2OC[C@H]2O[C@H](CC(=O)NC3CCC3)CC[C@@H]21	none (no result: Glyco luc inh, Rtt109 Vps75)
COc1ccc(NC(=O)Nc2ccc3c(c2)C(=O)N([C@@H](C)CO)C[C@@H](C)[C@H](CN(C)S(=O)(=O)c2cccs2)OCCCC[C@H](C)O3)cc1	none (no result: Glyco luc inh, Rtt109 Vps75)
COc1ccc(C#Cc2ccc([C@@H]3[C@@H](CO)N4C(=O)CN(C(=O)c5ccncc5)C[C@@H]34)cc2)cc1	DENV2 CPE 38 (no result: Glyco luc inh, PglD inh, Rtt109 Vps75)
O=C(c1ccc2c(c1)OCO2)N1CC(=O)N2[C@H](CO)[C@H](c3ccc(-c4ccccc4)cc3)[C@@H]2C1	DENV2 CPE 49 (no result: Glyco luc inh, PglD inh, Rtt109 Vps75)
COc1cccc(OC)c1C(=O)Nc1cc2c(cc1N1CCOCC1)n(C)c(=O)n2C	none
CC(C)(C(=O)N1CCC1(C)C(=O)NS(=O)(=O)c1cccc(Cl)c1)c1ccccc1 (centres undefined)	DENV2 CPE 44 (no result: Rtt109 Vps75)
CCN(CC)c1ccc2cc(C(=O)NCc3ccc(F)cc3)c(=N)oc2c1	DENV2 CPE 26.3
CC(C)NC(=O)Nc1ccc2c(c1)C(=O)N([C@H](C)CO)C[C@@H](C)[C@@H](CN(C)Cc1ccc(C(=O)O)cc1)OCCCC[C@H](C)O2	DENV2 CPE 39 (no result: Glyco luc inh, Rtt109 Vps75)
CN1C(=O)N[C@@H]2c3ccccc3O[C@@]1(C)[C@@H]2CO	DENV2 CPE 20 (no result: Glyco luc inh, Rtt109 Vps75)
CCC(C)OC1OC(CO)C(O)C(O)C1NC(C)=O (centres undefined)	none (no result: PglD inh, DENV2 CPE)
Cc1ccccc1S(=O)(=O)N1CC(=O)N2[C@@H](CO)[C@@H](c3ccc(C#Cc4ccccc4)cc3)[C@@H]2C1	none (no result: Glyco luc inh, PglD inh, Rtt109 Vps75)
C/C(=N\NC(=O)c1ccccc1O)c1ccc(NC(=O)c2ccccc2)cc1	DENV2 CPE 116.5
C[C@H](CO)N1C[C@H](C)[C@@H](CN(C)C(=O)C2CCOCC2)Oc2ncc(C3=CCCC3)cc2C1=O	none (no result: Glyco luc inh, Rtt109 Vps75)
Cn1cnc(S(=O)(=O)N[C@H]2CC[C@@H](CC(=O)NCC3CC3)O[C@@H]2CO)c1	none (no result: Glyco luc inh, PglD inh, Rtt109 Vps75)
CC(C)NC(=O)N(C)C[C@H]1Oc2ncc(C#CC3CC3)cc2C(=O)N([C@@H](C)CO)C[C@H]1C	none (no result: Glyco luc inh, Rtt109 Vps75)
COc1ccc(S(=O)(=O)Nc2ccc3c(c2)C(=O)N([C@@H](C)CO)C[C@H](C)[C@H](CN(C)Cc2ccncc2)OCCCC[C@H](C)O3)cc1	DENV2 CPE 106 (no result: Glyco luc inh, Rtt109 Vps75)
Cc1ccccc1S(=O)(=O)N1C(c2ccc(Cl)cc2)CC=C(C(=O)O)C1c1cccc(Cl)c1 (centres undefined)	DENV2 CPE 67 (no result: Glyco luc inh, PglD inh, Rtt109 Vps75)
CCCS(=O)(=O)N1CCCC(C(=O)NCCc2cccc(C)c2)C1 (centres undefined)	DENV2 CPE 27
Nc1ccn([C@H]2CS[C@@H](CO)O2)c(=O)n1	DENV2 CPE 26.6
Nc1n[nH]c(C(F)(F)F)c1-c1ccccc1	none (no result: Rtt109 Vps75)
CC(C)(C)S(=O)N1Cc2cc(C(=O)NCc3ccc4c(c3)OCO4)nc(-c3cccc(-c4cccc(F)c4)c3)c2[C@@H]1CCO (some centres undefined)	DENV2 CPE 24 (no result: Glyco luc inh, PglD inh, Rtt109 Vps75)
O=S(=O)(c1ccc(F)cc1)N1CCCCN2[C@H](CO)[C@@H](c3ccc(-c4ccccc4)cc3)[C@H]2C1	none (no result: Glyco luc inh, Rtt109 Vps75)
Cn1c(=O)n(C)c2cc(N3CCOCC3)c(NC(=O)c3ccc(F)cc3)cc21	DENV2 CPE 41.6
Cc1cccc(-n2c(CNC(=O)COc3ccccc3)nnc2SCC(=O)Nc2nccs2)c1	none (no result: DENV2 CPE)
C[C@@H]1CN([C@@H](C)CO)C(=O)c2cccc(NC(=O)Nc3ccc4c(c3)OCO4)c2O[C@@H]1CN(C)C(=O)NC1CCCCC1	none (no result: Glyco luc inh, Rtt109 Vps75)
CC(C)NC(=O)Nc1ccc2c(c1)C(=O)N([C@H](C)CO)C[C@@H](C)[C@H](CN(C)Cc1ccc(C(=O)O)cc1)OCCCC[C@H](C)O2	none (no result: Glyco luc inh, Rtt109 Vps75)
CC(C)NC(=O)Nc1ccc2c(c1)C(=O)N([C@@H](C)CO)C[C@@H](C)[C@@H](CN(C)Cc1ccc(C(=O)O)cc1)O2	DENV2 CPE 24.6 (no result: Glyco luc inh, Rtt109 Vps75)
Cc1ccccc1S(=O)(=O)NCC[C@H]1CC[C@@H](NC(=O)C2CCOCC2)[C@@H](CO)O1	none (no result: Glyco luc inh, Rtt109 Vps75)
